Assay outcomes: PubChem BioAssay, several laboratories
Mot1-301 SUMO – SUMOylation pathway inhibition by Mot1-301 growth rescue. hit rate 1% among 320,000. growth rescue, % at 18.8 µM. S. cerevisiae Mot1-301 growth rescue, ATP luminescence, 38.5C; percent above DMSO median, 100 means doubled;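 active = every valid replicate shows activation above 250% relative to neutral control wells; inactive = the rest, any valid replicate at or below 250%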;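 also: OY570 slx delta 5 strain wells were the positive control but not used for scaling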
tim10-1 inh – tim10-1 yeast growth inhibition; inhibition, % at 20 µM; AID 463190; hit rate 2.2% among 330,000; S. cerevisiae tim10-1 ts strain growth, BacTiter-Glo, 24 h;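 active = inhibition of at least 40%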;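 also: mutant grown at 25 °C; 0% = DMSO wells with yeast and 100% = wells holding no yeast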
TIM10 inh – TIM10 yeast growth inhibition; S. cerevisiae TIM10 strain growth, BacTiter-Glo luminescence, 24 h; inhibition, % at 10 µM; hit rate 1.4% among 330,000; AID 463195;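 active = inhibition of 40% or more at the single tested concentration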;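 also: wild-type TIM10 isogenic control strain grown at permissive 25 °C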
tim23-1 inh – inhibits growth of tim23-1 mutant yeast | hit rate 1.3% among 330,000 | S. cerevisiae tim23-1 growth, BacTiter-Glo luminescence, 24 h | inhibition, % at 20 µM;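 active = growth inhibition of the mutant yeast at or above 50%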;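 also: temperature-sensitive mutant grown at 25 °C; plate controls were DMSO-treated mutant yeast for no effect and medium wells lacking yeast for full effect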
PfHsp90 yeast 2 – reduces growth (ATP signal) of yeast expressing P. falciparum Hsp90; hit rate 0.32% among 310,000; S. cerevisiae expressing PfHsp90, BacTiter-Glo ATP, 48 h; yeast lacking PDR1 and PDR3 efflux regulators; AID 504621; inhibition, % at 9.4 µM;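 active = every replicate shows inhibition above about 80%, whatever the replicate mean, limit read from the data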;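 also: 0% = DMSO neutral controls and 100% = 20 µM radicicol positive controls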
tim23-1 conf – tim23-1 yeast growth inhibition, confirmed; S. cerevisiae tim23-1 growth, BacTiter-Glo luminescence, 24 h; inhibition, % at 20 µM; shares compounds with tim23-1 inh; hit rate 83% among 4,400;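 active = inhibition above about 39% in either of two replicate wells at 20 µM, limit read from the data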;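 also: temperature-sensitive tim23-1 mutant grown at 25 °C; 0% = DMSO wells with yeast and 100% = medium wells without yeast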
Numbers without * were called inactive; · = not tested or not shown. Shown are actives, neighbours in structure and some others; about 4.4% of the full set was active somewhere.

SMILES	Mot1-301 SUMO	tim10-1 inh	TIM10 inh	tim23-1 inh	PfHsp90 yeast 2	tim23-1 conf
O=C(Nc1ccc(Nc2ccccc2)cc1)c1ccccc1F	23	-55	-31	64*	-23	61*
COc1ccc(COc2ccc(S(=O)(=O)N3CCCC3)cc2C(N)=O)cc1F	122	-9	-9	-4	9	·
CCOC(=O)Nc1cccc(NC(=O)c2ccccc2F)c1	5	-30	14	55*	5	63*
Nc1ccc(N=Nc2ccccc2)c2cccnc12	28	36	21	59*	-42	51*
CCc1ccc(NC(=O)/C(C#N)=C/c2ccncc2)cc1	0	37	22	74*	-8	66*
CC12CCC(=O)N1C(C(=O)N1CCN(S(=O)(=O)c3cccc(Cl)c3)CC1)CS2 (stereo unspecified)	1	8	5	17	-29	·
CC(NC(=O)/C=C/c1ccccc1)c1ccccc1 (stereo unspecified)	29	15	13	20	-22	·
COc1ccc(C(NC(=O)C(C)C)c2ccc3cccnc3c2O)cc1 (stereo unspecified)	-15	4	-46	38	60	·
CCN(C[C@H]1N[C@@](CC)(C(=O)OC)[C@H]2C(=O)N(C)C(=O)[C@@H]12)C(=O)NC(C)C	·	0	-6	6	-15	·
Oc1c(Br)cc(Br)cc1CNc1cnc2ccccc2c1	-6	38	-3	72*	-1	65*
Cc1ccc2nc(N/N=C\c3ccc([N+](=O)[O-])o3)nc(-c3ccccc3)c2c1	2	23	1	67*	-107	14
O=C(Cc1ccccc1)NNC(=O)Nc1cccc(Cl)c1	-7	-4	9	51*	2	11
O=C(COc1ccc2c(-c3ccccc3)cc(=O)oc2c1)NCC1CCC(C(=O)O)CC1 (stereo unspecified)	210	10	-10	-4	-1	·
O=C(COc1ccccc1-c1ccccc1)N/N=C/c1ccncc1	·	16	14	53*	-9	44*
C#CCOCCOCCOCCNc1nc(N2CCN(C(=O)CCCCCCCCCCNC(=O)[C@H](CO)n3cc(CCCCCN)nn3)CC2)nc(N2CCN(C(=O)CCCCCCCCCCNC(=O)[C@H](CCCN=C(N)N)n3cc(C[C@@H](C)CC)nn3)CC2)n1	-24	34	20	52*	·	49*
Cc1ccc(CN2CCN(/N=C/c3cc(Br)cc(Br)c3O)CC2)cc1	326	25	12	59*	22	59*
CCn1c(SC/C=C/c2ccccc2)nnc1-c1cccs1	-5	7	27	45	·	·
CC(C)(C)c1csc(N/N=C/c2ccc(O)cc2)n1	108	30	24	57*	-15	39
CC(C)c1nc(SCC(=O)N2CCCC2)c2c(=O)n(C)c(=O)n(C)c2n1	-21	-1	-3	15	-17	·
CN(C)/C=N/NC(=O)C1Cc2c(ccc3ccccc23)O1 (stereo unspecified)	-7	-14	11	15	8	·
CC1=CC(C)(C)N(C(=O)CN2C(=O)CCC2=O)c2ccccc21	-16	11	3	5	11	·
C#CCOc1ccc2c3c(c(=O)oc2c1)CCCC3	-11	39	0	57*	-8	50*
CCCCN(C(=O)c1ccc2c(c1)OCCO2)c1c(N)n(CC(C)C)c(=O)[nH]c1=O	-8	12	6	58*	·	58*
Cc1[nH]n(-c2ccc([N+](=O)[O-])cc2)c(=O)c1C=NCCc1ccc(S(N)(=O)=O)cc1	-21	25	-2	18	38	·
CC(C)c1cccc(C2=CC(=O)C[C@H](c3ccc4c(c3)OCO4)C2)c1	15	17	19	39	-43	·
SMILES	Mot1-301 SUMO	tim10-1 inh	TIM10 inh	tim23-1 inh	PfHsp90 yeast 2	tim23-1 conf
N#Cc1c(NC(=O)C2CC2)sc2c1CCCCC2	-1	35	28	51*	-1	44*
Cc1c(Cl)ccc2c(C(N)=O)cc(-c3ccccn3)nc12	8	19	11	-5	18	·
O=C(NC(=S)NCc1ccc(Cl)cc1)c1ccco1	60	14	-4	51*	-18	45*
CCOC(=O)CC1C(=O)NCCN1C(=O)COc1ccc(C(C)(C)C)cc1 (stereo unspecified)	0	15	8	-5	-22	·
COc1ccc(C(C[N+](=O)[O-])c2c(-c3ccccc3)cc3ccccn23)cc1OC (stereo unspecified)	12	35	31	50*	·	62*
COc1ccc(CNC(=O)CN(C(=O)CCC(=O)Nc2nccs2)c2ccccc2C)cc1	-12	-1	13	1	11	·
Cc1ccccc1CC(=O)Nc1ccc(C(=O)N2CCCC2)cc1	5	4	-5	0	14	·
COc1ccc(Nc2nc(N)c([N+](=O)[O-])c(NC3CCCCC3)n2)cc1	3	39	23	62*	-101	52*
COCC(=O)N/N=C\c1ccccc1OC/C=C/c1ccccc1	-15	25	19	51*	-28	39*
C=CCn1cccc(C(=O)Nc2ccc(Cl)cc2)c1=O	5	22	18	53*	-32	21
O=C(Nc1cccc(Cl)c1)C1=Cc2cc(Cl)ccc2OC1	·	1	28	-9	-19	·
NC(=O)CC[C@H](NC(=O)c1ccc(F)cc1)C(=O)OCC(=O)NCc1ccc2c(c1)OCO2	-4	-18	-3	-10	12	·
O=C(Nc1ccc2c(c1)OCCO2)c1cccc(Br)c1	58	-2	31	56*	14	58*
COc1ccc(OC)c(S(=O)(=O)N2CCC(NC(=O)c3ccccc3)CC2)c1	-22	12	-10	2	-10	·
Cc1ccc(-c2cc(C(=O)NC3=NCCS3)c3ccccc3n2)cc1C	-7	·	·	·	-8	·
Cc1ccc(OCCNC(=O)c2cc(C3CC3)nc3c2cnn3C(C)C)cc1	9	0	-3	28	-3	·
Cc1cc(NC(=O)C(C)SCC(=O)OC(C)C(=O)Nc2ccc(F)cc2Cl)no1 (stereo unspecified)	3	13	3	-11	-12	·
O=C(Nc1ccc(Br)c(Cl)c1)C1CC1	-8	2	32	63*	·	56*
O=C(/C=C1\C(=O)Nc2ccccc21)/C=C1\C(=O)Nc2ccccc21	·	·	·	·	-19	·
Cc1ccc(N/C=C/C(=O)c2cccs2)cc1	5	-12	13	56*	11	57*
O=C(N/N=C/c1ccccn1)c1ccc(Cl)c(Cl)c1	-18	27	24	62*	-4	49*
